Test results: PubChem BioAssay AID588499 (NMMLSC, 2011)
Among all 360,000 compounds or so, about 610 (0.17%) were called active. Inconclusive results (about 2%) are left out. Cut-off read from the data, not from the text of the source: active = inhibition above about 30%; inconclusive = no clear call, values can overlap the other calls; inactive = below that. The list comes from a sample in which actives are over-represented; it also holds similar structures and randomly drawn compounds.

What follows are compounds tested on Botulinum neurotoxin type A light chain protease (Clostridium botulinum A str. ATCC 3502) (assay: blockers of BoNT/A LC substrate cleavage – biochemical, flow cytometry, MLPCN library, primary screen (AID 588499; note: plate controls were buffer without enzyme for full effect and enzyme alone for no effect)). Conditions: multiplex microsphere protease substrate cleavage, at 10 µM, stronger effect = higher value.

SMILES	inhibition
COc1ccc(C2CC(c3cccs3)=NN2C(=O)CSc2nnc(N)s2)cc1OC (stereo not drawn)	0.2% (inactive)
CC(C(=O)NC1CCS(=O)(=O)C1)N1C(=O)/C(=C/c2ccc(Cl)cc2)SC1=S (stereo not drawn)	2.3% (inactive)
CC(C)(C)CC(=O)Nc1nc(C(N)Cc2ccc(C(F)(F)F)cc2)cs1 (stereo not drawn)	-0.5% (inactive)
CCc1cccc(CC)c1NC(=S)NCc1ccc2[nH]c(C)cc2c1	34.3% (active)
COc1ccc(/C(=N\O)c2nccc3cc(OC)c(OC)cc23)cc1OC	-0.2% (inactive)
COC(=O)[C@]12CCCCC=C1N(Cc1ccco1)C(=O)[C@H](CC(=O)NCC1CCCCC1)C2	-1.1% (inactive)
COc1ccc(C2OC(CCc3ccccc3)Cc3[nH]c(=S)[nH]c(=O)c32)cc1 (stereo not drawn)	0.5% (inactive)
CCCCCc1c(-c2ccc(OC)c(OC)c2)ncn1CCc1ccccc1OC	-0.2% (inactive)
Cc1cc2cc(CNC(=O)c3cccs3)ccc2[nH]1	75.4% (active)
Cc1cccc(-n2c(SCC(N)=O)nc3c(c2=O)C2(CCCCC2)Cc2ccccc2-3)c1	-0.1% (inactive)
CCN1CCN(c2ccc(S(=O)(=O)N3CCCCC3)cc2NC(=O)Cc2c(Cl)cccc2Cl)CC1	-1.8% (inactive)
Cc1cccc(S(=O)(=O)N(C)C[C@H]2OCc3cnnn3CCCC(=O)N([C@@H](C)CO)C[C@H]2C)c1	-0.3% (inactive)
Cc1nn(-c2ccc(F)cc2)c(Cl)c1/C=C(/CCC(=O)O)c1nc2ccccc2s1	-0.5% (inactive)
COc1ccc(-c2cc3c(c4c2ccn4C)C2CCC3C2)cn1 (stereo not drawn)	52.1% (active)
COc1ccc(C(=O)NC(Cc2ccc(OC(=O)c3ccc(OC)cc3)cc2)C(=O)O)cc1 (stereo not drawn)	0.4% (inactive)
CN(C(=O)COC(=O)c1cc(=O)[nH]c2ccccc12)C1CCCCC1	2.1% (inactive)
Cc1ccc(C)c(NC(=O)CN(C)C(=O)COc2ccc3ccccc3c2)c1	-0.4% (inactive)
CCN(CC)C(=O)CSC1c2ccccc2C(=O)N1c1ccccc1 (stereo not drawn)	-1.6% (inactive)
CC(C)CN(C(=O)CN1CCN(S(=O)(=O)c2ccccc2)CC1)c1c(N)n(CC(C)C)c(=O)[nH]c1=O	-2.5% (inactive)
O=C(COC(=O)CC1CC2CCC1C2)NC(=O)NC1CCCC1 (stereo not drawn)	0.7% (inactive)

SMILES	inhibition
CCCn1c(=NC(C)=O)c(C(=O)OCC)cc2c(=O)n3ccccc3nc21	0.6% (inactive)
CCOc1ncccc1C(=O)OCC(=O)c1c[nH]c2ccccc12	36.8% (active)
CC(C)(C)c1ccc(S(=O)(=O)NC(=O)C2(C)CCN2C(=O)CC2CC2)cc1 (stereo not drawn)	-0.9% (inactive)
O=C(NCc1ccco1)C(=O)c1cn(CC(=O)N2CCCCCC2)c2ccccc12	10.2% (inactive)
CC(=NNC(=S)N1CCCCCC1)c1ccccn1	32.5% (active)
COc1ccc(C(NC(=O)C2CCN(CCCc3ccccc3)CC2)c2cccs2)cc1 (stereo not drawn)	-0.5% (inactive)
COc1ccc(C(=O)c2c(C)c(CCC#N)n3ccccc23)c(OC)c1	0.8% (inactive)
COCCNC(=O)COc1ccc(N(C)S(=O)(=O)c2ccc3ccccc3c2)cc1	-1.4% (inactive)
CC1CCCCC12NC(=O)N(CC(=O)Nc1ccc(S(=O)(=O)Nc3ncccn3)cc1)C2=O (stereo not drawn)	-0.7% (inactive)
CCc1oc(-c2ccc(OC)cc2)c(C(=O)OCCCCCO)c1C(C)OCCO (stereo not drawn)	0.8% (inactive)
Cc1noc(C)c1NC(=O)Nc1cccc2c1O[C@H](CN(C)S(=O)(=O)c1c(C)noc1C)[C@@H](C)CN([C@H](C)CO)C2=O	-0.8% (inactive)
Cc1cc(C(=O)COc2ccccc2[N+](=O)[O-])c(C)n1-c1cccc(S(=O)(=O)N2CCOCC2)c1	-2% (inactive)
NS(=O)(=O)c1ccc(-c2ccc(/C=C3\SC(=O)NC3=O)o2)cc1	0.3% (inactive)
Cn1c(NN)nc2sc3c(c2c1=O)CCC3	-1.4% (inactive)
O=c1[nH][nH]c2c1[C@H](c1ccc(Cl)cc1)O[C@H](CCc1ccccc1)C2	-0.3% (inactive)
COC(=O)[C@]12CCCCC=C1N(CCC1=CCCCC1)C(=O)[C@H](CC(=O)NCC1CCCCC1)C2	0% (inactive)
O=C(Nc1ccc2c(c1)[C@@H]1C[C@@H](CC(=O)N3CCCCC3)O[C@@H](CO)[C@@H]1O2)NC1CCCCC1	0.1% (inactive)
O=S1(=O)CC(N2CCSCC2)CN1Cc1cn(Cc2cccc(Cl)c2)nn1 (stereo not drawn)	0.5% (inactive)
CC(=O)Nc1ccc(NC(=O)C(C)n2c3ccccc3c3nc(=O)cc(C)n32)cc1 (stereo not drawn)	-0.3% (inactive)
Cc1ccc(CNC(=O)C(=O)c2cn(CC(=O)N3CCCC3)c3ccccc23)cc1	0% (inactive)

SMILES	inhibition
COc1cc(C(=O)NCc2ccc3c(c2)cc(C)n3C)cc(OC)c1OC	74.1% (active)
CN(C(=O)CSc1nnc(-c2n[nH]c3ccccc23)o1)c1ccccc1	0.1% (inactive)
CCc1[nH]nc(C(=O)N2CCCC(CO)(Cc3ccc(F)cc3F)C2)c1C (stereo not drawn)	0.2% (inactive)
Cc1cc2cc(CNC(=O)c3ccc(S(=O)(=O)N4CCOCC4)cc3)ccc2[nH]1	71.1% (active)
Oc1c(Cl)cc(Cl)c(Cl)c1Cc1c(O)c(Cl)cc(Cl)c1Cl	-1% (inactive)
COc1ccc(NC(=O)N2CCCC(C(=O)Nc3ccccc3OC)C2)cc1 (stereo not drawn)	-1.6% (inactive)
C[C@H]1COc2cc(N3CCSCC3)ccc2S(=O)(=O)N1	1.1% (inactive)
Cc1ccc(C(=O)O)cc1-c1ccc(/C=C2\SC(=O)N(CC(=O)Nc3ccc4c(c3)OCO4)C2=O)o1	0.8% (inactive)
O=C(NCCCn1ccnc1)C(=O)c1cn(CC(=O)N2CCCCCC2)c2ccccc12	30.5% (active)
O=c1cnnc(Nc2ccccc2F)[nH]1	-1.3% (inactive)
CCc1ccc(CCC(=O)Nc2ccc(S(N)(=O)=O)cc2)o1	0.3% (inactive)
CCc1nc2c(OCC(=O)C(C)(C)C)cccn2c1N(C)C(=O)c1ccccc1F	-0.5% (inactive)
Cc1ccc2nc(-c3ccccc3)c(CC3CCCCC3)n2c1	1.4% (inactive)
NC(CSC12CC3CC(CC(C3)C1)C2)C(=O)O (stereo not drawn)	1.6% (inactive)
CN(CC(=O)Nc1c(Cl)cccc1Cl)C(=O)c1ccncc1	-3.2% (inactive)
Cc1ccc2cc(CCNC(=O)c3c(-c4ccccc4Cl)noc3C)c(=O)[nH]c2c1	-0.3% (inactive)
O=C(NCc1ccc(Cl)cc1)C(=O)NCC1CCCN1S(=O)(=O)c1cccs1 (stereo not drawn)	-1.5% (inactive)
O=c1c(-c2ccccc2Cl)c[nH]n1-c1ccccc1	1.7% (inactive)
